Screening data from PubChem.
Compounds with a hit are over-represented: about 6.9% of the library has one in this group of screens.
Beta cell apopt = blocks beta cell apoptosis; 300,000 tested, 0.8% active; INS-1E cytokine-induced death, ATP luminescence, 48 h; percent of positive-control rescue, neutral wells zero; protection from apoptosis, % (no concentration beside the values);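 active means Every replicate reaches about 75%, or at least half do and their mean reaches it too, limit read from the data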;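 further: 0% = cytokine-treated negative control wells and 100% = positive control rescue; higher means more ATP so stronger rescue from cytokine killing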
GRIN3A LBD mod = modulators (binders) of human NR3A ligand-binding domain; 340,000 tested, 2.5% active; AID 1259313; Tm shift relative to glycine control, % at 25 µM; NR3A LBD differential scanning fluorimetry, Tm shift; 0% = protein alone, 100% = glycine-bound protein;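 active means melting temperature shift of at least 10% of the positive control shift, at one fixed dose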
MPTP inh = inhibitors of mitochondrial permeability transition pore | isolated mouse mitochondria, Ca2+ swelling absorbance, 30 min | inhibition, % at 10 µM | 360,000 tested, 1.4% active | AID 602449;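 active means inhibition of 50% or more, scaled per plate between neutral and stimulator controls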;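 further: 0% = DMSO wells given calcium and 100% = 1 mM EGTA wells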
CSC inhib = blocks cancer stem cells | 300,000 tested, 1.1% active | inhibition, % at 7.5 µM | AID 2717 | cancer stem cell-like cells viability, luminescence; in the data active means inhibition above about 75%; tested in HMLE shEcad cells
Mdm2 MdmX PPI = human Mdm2/MdmX binding inhibition; O15151+Q00987; SaOS-2 split-luciferase Mdm2/MdmX complementation, luminescence; inhibition, % at 8 µM; 330,000 tested, 3% active;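 active means inhibition of at least 50% at 8 µM in the primary screen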
SKKanGAS inh = blocks kanamycin growth of S. pyogenes SKKanGAS strain; BacTiter-Glo, 6 h; inhibition, % at 7.5 µM; 300,000 tested, 1.3% active; AID 1662;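 active means mean replicate score, as percent of positive control median, at least 50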;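 further: strain carries kanamycin resistance gene driven by streptokinase promoter and grows in 40 µg/ml kanamycin; loss of luminescence reflects streptokinase promoter inhibition or plain growth inhibition; 0% = median of DMSO wells and 100% = positive control at its reference dose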
Starred values were filed as active, the others as inactive; ? = inconclusive; / = no result shown.

SMILES	Beta cell apopt	GRIN3A LBD mod	MPTP inh	CSC inhib	Mdm2 MdmX PPI	SKKanGAS inh
OC(CN1CCN(c2ccccc2Cl)CC1)c1ccccc1 (stereo not drawn)	-2	0	0	3	-6	3
Cc1ccc(C(=O)NCCSc2ccc(Cl)cc2)cc1S(=O)(=O)Nc1ccccc1	-4	22*	48	30	13	22
COc1ccc(Br)cc1/C=C/C(=O)Nc1ccc2ccccc2c1	11	15*	21	77*	16	2
c1ccc(Nc2nnc(-c3cccc4ccccc34)o2)cc1	5	15*	6	-6	-11	-1
O=C(NC(Cc1c[nH]c2ccccc12)C(=O)N/N=C/c1cccc2ccccc12)c1cccs1 (stereo not drawn)	9	19*	1	15	27	60*
N#Cc1cccc(NC(=O)Cn2c3[n+](c4ccc(C(F)(F)F)cc42)CCCCC3)c1	-7	0	-1	-20	10	2
COC1=CC(=O)C(O)=C(CCCCCCC/C=C/CCCCCCCC2=C(O)C(=O)C=C(OC)C2=O)C1=O	-2	25*	8	-4	7	24
COc1ccc2nc(NC(=O)c3sc4nc(C)cc(C)c4c3N)sc2c1	6	28*	4	/	47	14
Cc1c(Cl)cccc1NC(=O)C(=O)NNC(=O)c1ccccc1F	-3	0	0	25	17	36
COc1ccc(CC(=O)NNC(=O)COc2ccc(C)cc2)cc1S(=O)(=O)N1CCOCC1	2	10*	-1	-14	-2	-2
C[C@@]12C(=O)Nc3cc(Cl)ccc3C(=O)N1[C@H]1c3ccccc3OC[C@@H]1[C@@H]2c1ccccc1	8	-5	0	-21	22	/
O=C(NCCC(=O)N1CCN(S(=O)(=O)c2ccc(Cl)cc2)CC1)Nc1ccccc1	/	1	-3	/	17	/
Cc1nnc(NC(=O)C(C)Sc2nnc(-c3ccco3)n2C)s1 (stereo not drawn)	-8	-1	0	2	-25	-2
CCc1ccccc1OCC(=O)Nc1ccc(S(N)(=O)=O)cc1	-2	3	0	-3	-8	-10
CCc1cc2c(=O)nc3n(c2s1)Cc1ccccc1/C3=C(/O)c1ccccc1Cl	89*	-4	2	/	47	26
Cc1cc(C)n(CCNS(=O)(=O)c2ccc(C)c(C)c2)n1	0	-1	0	3	16	-1
NNC(=O)c1ccc(OCC2CC(c3ccc(Cl)cc3)=NO2)cc1 (stereo not drawn)	0	0	2	39	28	51*
CCOC(=O)c1csc(Nc2nc3ccc(F)cc3s2)n1	22	0	2	34	-4	53*
COc1ccccc1Cn1c(=S)[nH]c2cc(C(=O)NCC3CCCO3)ccc2c1=O (stereo not drawn)	-1	-1	-2	-17	15	4
CC1CCc2c(sc(/N=C/c3cccnc3)c2C(N)=O)C1 (stereo not drawn)	-2	11*	2	5	-3	4
Cc1nn(Cc2ccc(Cl)cc2)c(C)c1NC(=O)c1cc(-c2ccc3c(c2)OCO3)on1	25	2	0	83*	-6	18
Cc1cc(C)c2nc(NC(=O)c3cccc(S(=O)(=O)N4CCc5ccccc54)c3)sc2c1	8	10*	2	/	24	19
O=C(NCc1ccc(Cl)cc1)c1ccc(-c2ccccc2C(F)(F)F)o1	0	438*	3	44	10	33
CCC1CCCCN1S(=O)(=O)c1ccc(C(=O)Nc2nnc(C3CC3)o2)cc1 (stereo not drawn)	4	-1	-4	26	43	60*
CC(C)c1ccc(/C=N/NC(=O)c2ccccn2)cc1	5	0	1	?	-64	48
O=C(CN1CCN(C(=O)c2cccc(S(=O)(=O)N3CCCC3)c2)CC1)Nc1ccc(F)cc1	4	1	1	/	-4	/
Cc1cccc(NS(=O)(=O)c2ccc3[nH]c(=O)cc(C(=O)OC(C)C(=O)Nc4ccc([N+](=O)[O-])cc4)c3c2)c1 (stereo not drawn)	-9	11*	3	-3	7	17
COc1ccc(C(=O)NC(Cc2c[nH]c3ccccc23)C(=O)O)cc1 (stereo not drawn)	-3	0	1	-5	-18	5
C[C@H](CO)N1C[C@H](C)[C@@H](CN(C)Cc2ccc(C(=O)O)cc2)Oc2c(cccc2N(C)C)C1=O	-2	1	0	-13	-7	/
Nc1ncnc2c1ncn2C1OC(C(=O)NC2CC2)C(O)C1O (stereo not drawn)	-3	1	-1	-2	-13	/
